According to the supplement of paper PMC3334620:
Whole data set: some 33,000 sequences, median “E-score (-0.5 to 0.5)” near -0.056, cut for the highest 2% near 0.38. Shown is part of a subset that was picked to be rich in the highest values.

molecular target: Stb4 (UniProt P50104); test: PBM E-score (8-mer binding enrichment) (E-score (-0.5 to 0.5)); higher = stronger / more preferred TF binding; conditions: protein concentration: 200 nM; construct: GST-DNA-binding domain
Description: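 Universal 'all 10-mer' protein binding microarrays (Agilent AMADID 015681) probed with GST-tagged S. cerevisiae TFs (full-length or DBD) made by in vitro transcription/translation (PURExpress), about 100-200 nM. Bound TF was detected with fluorescent anti-GST. Each ungapped 8-mer (which stands for itself and its reverse complement) is scored by the PBM enrichment score (E-score), a modified Wilcoxon-Mann-Whitney statistic from -0.5 to +0.5, computed with the Universal PBM Analysis Suite. Scale: above 0.35 generally sequence-specific binding.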

Chain of UniProt P50104 (P50104 whole entry, the tested form may be a part): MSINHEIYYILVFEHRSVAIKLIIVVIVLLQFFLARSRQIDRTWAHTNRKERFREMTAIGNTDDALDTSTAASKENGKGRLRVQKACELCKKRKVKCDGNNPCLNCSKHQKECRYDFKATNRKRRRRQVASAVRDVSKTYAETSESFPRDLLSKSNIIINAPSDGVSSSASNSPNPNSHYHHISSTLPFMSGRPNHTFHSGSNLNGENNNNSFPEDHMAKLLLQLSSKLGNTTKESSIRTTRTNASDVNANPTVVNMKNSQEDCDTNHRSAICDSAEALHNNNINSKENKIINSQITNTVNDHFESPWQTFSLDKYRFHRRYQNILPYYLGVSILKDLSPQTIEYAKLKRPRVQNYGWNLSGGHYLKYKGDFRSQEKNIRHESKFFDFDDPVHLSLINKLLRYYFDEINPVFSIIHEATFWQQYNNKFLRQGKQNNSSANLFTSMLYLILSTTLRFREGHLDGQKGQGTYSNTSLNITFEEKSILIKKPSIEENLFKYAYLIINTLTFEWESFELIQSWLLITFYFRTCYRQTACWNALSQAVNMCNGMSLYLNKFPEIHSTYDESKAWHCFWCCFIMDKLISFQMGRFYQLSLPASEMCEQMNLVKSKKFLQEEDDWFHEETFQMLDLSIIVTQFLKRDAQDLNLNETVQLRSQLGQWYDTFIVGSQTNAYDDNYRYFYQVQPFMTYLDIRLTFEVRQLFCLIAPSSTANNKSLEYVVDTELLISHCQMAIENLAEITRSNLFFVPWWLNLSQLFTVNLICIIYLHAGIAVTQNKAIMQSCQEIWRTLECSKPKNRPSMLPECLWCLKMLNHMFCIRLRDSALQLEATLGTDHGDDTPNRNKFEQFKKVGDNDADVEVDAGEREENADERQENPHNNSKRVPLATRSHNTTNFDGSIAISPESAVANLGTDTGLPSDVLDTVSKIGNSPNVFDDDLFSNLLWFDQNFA

Sequence	PBM E-score
CGGGTATA	0.418
CACGGATA	0.385
CTAGCCGC	0.21
ATTCATTC	0.172
ACGGAAAC	0.375
GCTCATCC	0.127
CGCTCGGA	0.463
ACCGGAGA	0.187
GAGTAATC	-0.0725
ACTGCATA	-0.135
GCAAAAAC	-0.0252
TGCTAAAA	-0.205
CGCCTTTC	-0.0815
AACCGCGG	0.291
AGGATGTC	-0.0723
ATGGGCGC	-0.158
AATTCAAC	0.015
ATGGGACA	-0.0554
CCGAGCAA	0.406
ATTTCCGC	0.307
CCGGATTA	0.319
AGATAGTG	-0.0913
AGGATATA	-0.0497
ATTTCGAG	-0.0811
AACTCATA	0.148

Sequence	PBM E-score
TAGCCTCA	-0.198
CATCGGGA	0.331
CGGGTAAC	0.393
ATCCCGGC	0.323
CCCGAAAC	0.339
GGTTGGAA	0.12
ACTGGTGA	-0.226
TTACCGAA	0.424
ATGCGAGA	-0.117
ATCCGAAT	0.48
AGTGCGAC	0.0915
CTAGGAAC	-0.00703
GGGAAGCA	0.0636
GCCGAATA	0.427
GTATAGGA	-0.287
CCGAAAGC	0.377
AGTTTCCG	0.437
CCCGGGTC	0.32
GCGTCGAA	-0.0895
GGTCGGAC	0.144
AATCCGGG	0.306
GGGATAAC	0.0907
AACCGAAT	0.325
AAGCTTGC	-0.209
ACCGAAGA	0.359

Sequence	PBM E-score
CCTTTGTC	-0.141
CTTGCCTA	-0.286
GCCTACGC	-0.306
CACGGAAA	0.352
AAATCTCA	-0.0445
GCGAGGGA	-0.129
ATTAGCCG	0.4
TACGGAAA	0.322
CGAGGATA	0.0376
CCGGATGC	0.396
CCTTCCGC	0.306
ACACGAGT	-0.0741
GTTACCGA	0.366
AAAAGATT	-0.0765
ATTGCCGG	0.301
CGTTTATA	-0.0024
ACTACCCC	-0.0517
GGTCTAAC	0.0261
GATGCCGC	0.0124
GACCACGA	-0.259
TCTAGAGA	-0.256
CCGGGAAC	0.381
GCCGCCGA	0.331
TCAGATAA	-0.0704
CGCCGGAC	0.146

Sequence	PBM E-score
GTCCGAAC	0.335
CTTACCGC	0.119
GCTCGGAA	0.482
CTAGGATA	-0.0673
AACCGAAG	0.362
ACTTGCGC	-0.0787
ATCGAACC	0.089
ACTCGGGA	0.44
AACGGAAA	0.393
ATCTGACC	0.104
ACGAAGAA	-0.0766
ACGTCGGA	0.389
CCGGCCCA	0.17
AGTTTCGG	0.412
GCGAGCCC	-0.0138
CCGGGCCA	0.18
GGGGTATA	0.06
AAGATTTA	0.0925
CCCGAACC	0.414
GCGAAAAC	-0.154
CCCGAGGG	0.404
ACGCCGTA	-0.208
CCGAGACG	0.41
CAGGCGAG	-0.294
CGCTTCCG	0.402

Sequence	PBM E-score
ATCTTCCA	-0.137
CTCTCGGA	0.452
CACGGCAA	0.199
ACCGAGCC	0.356
CCGATATC	0.297
AGGAATCA	-0.00647
ATCTACCA	-0.135
GGCAGTGA	0.0105
TTGGCAAA	-0.183
AGCTCGAC	-0.0952
ATTGGCTG	-0.167
ATTAGAGG	6e-05
AGGTTCCG	0.383
ACCGAATA	0.215
ACGTTCAG	-0.252
AGCCGACG	0.353
ACGGCAAA	0.243
CGGTGCTA	0.103
CTGCCAAC	-0.1
CGACTAGA	-0.0326
ACTCCGTA	0.0548
CCGGGATA	0.292
GTTTGCGA	-0.155
TTACGGAA	0.365
CACAGCTC	-0.18

Sequence	PBM E-score
GCGGAACC	0.284
AGAATTGA	-0.194
CTCGGCGC	0.383
AGTGACAT	-0.243
AGCTAAAA	-0.0535
AGGTTCGC	0.0812
GCGAACGC	-0.0479
ATCGGACC	0.308
CGGAAATC	0.366
TCCCGAGA	0.453
CCTGCCGA	0.359
AACGTTCG	0.113
ACCCTCGC	-0.131
ATACGGAA	0.36
GCGGATCA	0.196
GCCGAGAA	0.406
CGTAGGGC	-0.195
ACGAGCGG	0.0575
AATCCGGC	0.241
CTCGTAGA	-0.246
ACACGAAG	0.00748
CGAGTCTC	0.0605
CGGGCCCA	0.11
GAACCGAA	0.397
ACCCGATA	0.349

Sequence	PBM E-score
CAGCTTTA	-0.0389
GCCGGAAA	0.401
CTCGAATA	0.0163
CATTCCGG	0.358
GCTCGGTA	0.416
TCCGAACA	0.447
CTCTCGCA	-0.148
AGAGTTAC	-0.165
TGGAATAA	0.072
TAGGAAGA	-0.21
CGTGACTA	-0.158
ATATCGGG	0.306
ATTATCCA	-0.0958
ATACCCGG	0.391
CGCGAAGA	0.112
AGCCTAGG	-0.0301
CCAAGTAC	-0.196
ACGCCAGG	-0.0466
CACTCGGG	0.371
CACACTGG	-0.18
GACCGCTA	0.0181
CTTGACGA	-0.0253
